# Read-outs that look alike come from different tables or passages of the source.
# Columns and labels:
# Set-up in all cases: species or system human, MV4-11 + K-562 + COLO205 + SK-N-BE2 + OVCAR-8
# AKT2 = conditions: read-out: apparent Kd; compound concentrations: 100 nM and 1000 nM (sheet 'Samples'), CATDS: 4.2627279294918302E-2; n = 1
# AKT3 = conditions: read-out: apparent Kd; compound concentrations: 100 nM and 1000 nM (sheet 'Samples'), CATDS: 2.7204551549319601E-2; n = 1
# CIT = conditions: read-out: apparent Kd; compound concentrations: 100 nM and 1000 nM (sheet 'Samples'), CATDS: 2.7482144104810799E-2; n = 1
# GSK3A = conditions: read-out: apparent Kd; compound concentrations: 100 nM and 1000 nM (sheet 'Samples'), CATDS: 6.2878990302183399E-2; n = 1
# GSK3B = conditions: read-out: apparent Kd; compound concentrations: 100 nM and 1000 nM (sheet 'Samples'), CATDS: 5.5559924345407602E-2; n = 1
# LATS1 = conditions: read-out: apparent Kd; compound concentrations: 100 nM and 1000 nM (sheet 'Samples'), CATDS: 4.8333915347555698E-2; n = 1
# MARK2 = conditions: read-out: apparent Kd; compound concentrations: 100 nM and 1000 nM (sheet 'Samples'), CATDS: 4.76140671076506E-2; n = 1
# MARK3 = conditions: read-out: apparent Kd; compound concentrations: 100 nM and 1000 nM (sheet 'Samples'), CATDS: 5.1082901600924303E-2; n = 1
# MARK4 = conditions: read-out: apparent Kd; compound concentrations: 100 nM and 1000 nM (sheet 'Samples'), CATDS: 4.9590510521074001E-2; n = 1
# PAK4 = conditions: read-out: apparent Kd; compound concentrations: 100 nM and 1000 nM (sheet 'Samples'), CATDS: 0.104490197523791; n = 1
# PAK6 = conditions: read-out: apparent Kd; compound concentrations: 100 nM and 1000 nM (sheet 'Samples'), CATDS: 0.160954118330599; n = 1
# PKN1 = conditions: read-out: apparent Kd; compound concentrations: 100 nM and 1000 nM (sheet 'Samples'), CATDS: 6.8915050548370396E-2; n = 1
# PRKAA2 = conditions: read-out: apparent Kd; compound concentrations: 100 nM and 1000 nM (sheet 'Samples'), CATDS: 2.6285000431917799E-2; n = 1
# PRKACA = conditions: read-out: apparent Kd; compound concentrations: 100 nM and 1000 nM (sheet 'Samples'), CATDS: 4.9144940605522901E-2; n = 1
# PRKAG2 = conditions: read-out: apparent Kd; compound concentrations: 100 nM and 1000 nM (sheet 'Samples'), CATDS: 2.7426405634362501E-2; n = 1
# PRKCB = conditions: read-out: apparent Kd; compound concentrations: 100 nM and 1000 nM (sheet 'Samples'), CATDS: 2.6716167566890599E-2; n = 1
# PRKCD = conditions: read-out: apparent Kd; compound concentrations: 100 nM and 1000 nM (sheet 'Samples'), CATDS: 3.7280479553999199E-2; n = 1
# PRKCQ = conditions: read-out: apparent Kd; compound concentrations: 100 nM and 1000 nM (sheet 'Samples'), CATDS: 2.7638944484762E-2; n = 1
# PRKG1 = conditions: read-out: apparent Kd; compound concentrations: 100 nM and 1000 nM (sheet 'Samples'), CATDS: 7.0196377588655406E-2; n = 1
# PRKX = conditions: read-out: apparent Kd; compound concentrations: 100 nM and 1000 nM (sheet 'Samples'), CATDS: 0.203063152086782; n = 1
# RPS6KA4 = conditions: read-out: apparent Kd; compound concentrations: 100 nM and 1000 nM (sheet 'Samples'), CATDS: 3.80124112320347E-2; n = 1
# AGK = conditions: read-out: apparent Kd; compound concentrations:100 nM and 1000 nM (sheet 'Samples'); n = 1
# EGFR = conditions: read-out: apparent Kd, n = 1
# HSP90B1 = conditions: read-out: apparent Kd; compound concentrations:100 nM and 1000 nM (sheet 'Samples'); n = 1
# MTHFD1 = conditions: read-out: apparent Kd; compound concentrations:100 nM and 1000 nM (sheet 'Samples'); n = 1
# NNT = conditions: read-out: apparent Kd; compound concentrations:100 nM and 1000 nM (sheet 'Samples'); n = 1
# AGPS = conditions: read-out: apparent Kd; compound concentrations: 100 nM and 1000 nM (sheet 'Samples'), CATDS: 7.5383402334255403E-2; n = 1
# CDK9 = conditions: read-out: apparent Kd; compound concentrations: 100 nM and 1000 nM (sheet 'Samples'), CATDS: 8.3924043652499697E-2; n = 1
# CDKL5 = conditions: read-out: apparent Kd; compound concentrations: 100 nM and 1000 nM (sheet 'Samples'), CATDS: 0.33786107354204697; n = 1
# CSNK1A1 = conditions: read-out: apparent Kd; compound concentrations: 100 nM and 1000 nM (sheet 'Samples'), CATDS: 8.0672688589635194E-2; n = 1
# CSNK1D = conditions: read-out: apparent Kd; compound concentrations: 100 nM and 1000 nM (sheet 'Samples'), CATDS: 0.220619974671908; n = 1
# CSNK1E = conditions: read-out: apparent Kd; compound concentrations: 100 nM and 1000 nM (sheet 'Samples'), CATDS: 0.1850261885326; n = 1
# RAB14 = conditions: read-out: apparent Kd; compound concentrations: 100 nM and 1000 nM (sheet 'Samples'), CATDS: 7.5249376612815694E-2; n = 1
# RIOK2 = conditions: read-out: apparent Kd; compound concentrations: 100 nM and 1000 nM (sheet 'Samples'), CATDS: 0.19530203573374799; n = 1
# STK26 = conditions: read-out: apparent Kd; compound concentrations: 100 nM and 1000 nM (sheet 'Samples'), CATDS: 8.25311561999897E-2; n = 1
# AKT1 = conditions: read-out: apparent Kd; compound concentrations: 100 nM and 1000 nM (sheet 'Samples'), CATDS: 0.123574579018809; n = 1
# BMPR1A = conditions: read-out: apparent Kd; compound concentrations: 100 nM and 1000 nM (sheet 'Samples'), CATDS: 0.16431444601058101; n = 1
# CAMK4 = conditions: read-out: apparent Kd; compound concentrations: 100 nM and 1000 nM (sheet 'Samples'), CATDS: 0.11933253309467701; n = 1
# ILK = conditions: read-out: apparent Kd; compound concentrations: 100 nM and 1000 nM (sheet 'Samples'), CATDS: 0.116106966266716; n = 1
# OPA1 = conditions: read-out: apparent Kd; compound concentrations: 100 nM and 1000 nM (sheet 'Samples'), CATDS: 0.52668483019397605; n = 1
# PIK3C3 = conditions: read-out: apparent Kd; compound concentrations: 100 nM and 1000 nM (sheet 'Samples'), CATDS: 0.14677884590005799; n = 1
compound,measurement,setting,value
CCn1c(-c2nonc2N)nc2c(C#CC(C)(C)O)ncc(OC3CCNCC3)c21.O=C(O)C(F)(F)F [GSK619487A],potency estimated from few doses,AKT2,91.5 nM
same,potency estimated from few doses,AKT3,1300 nM
same,potency estimated from few doses,CIT,1190 nM
same,potency estimated from few doses,GSK3A,26.9 nM
same,potency estimated from few doses,GSK3B,38 nM
same,potency estimated from few doses,LATS1,58.6 nM
same,potency estimated from few doses,MARK2,61.6 nM
same,potency estimated from few doses,MARK3,49 nM
same,potency estimated from few doses,MARK4,53.9 nM
same,potency estimated from few doses,PAK4,7.55 nM
same,potency estimated from few doses,PAK6,2.74 nM
same,potency estimated from few doses,PKN1,21.1 nM
same,potency estimated from few doses,PRKAA2,1810 nM
same,potency estimated from few doses,PRKACA,55.5 nM
same,potency estimated from few doses,PRKAG2,1210 nM
same,potency estimated from few doses,PRKCB,1540 nM
same,potency estimated from few doses,PRKCD,162 nM
same,potency estimated from few doses,PRKCQ,1130 nM
same,potency estimated from few doses,PRKG1,20.1 nM
same,potency estimated from few doses,PRKX,1.58 nM
same,potency estimated from few doses,RPS6KA4,148 nM
CS(=O)(=O)CCNCc1ccc(-c2ccc3ncnc(Nc4ccc(OCc5ccccc5)c(Cl)c4)c3c2)o1.Cl [GW574783B_PKIS1],potency estimated from few doses,AGK,1950 nM
same,potency estimated from few doses,EGFR; compound concentrations:100 nM and 1000 nM (sheet 'Samples'),156 nM
same,potency estimated from few doses,HSP90B1,1710 nM
same,potency estimated from few doses,MTHFD1,1950 nM
same,potency estimated from few doses,NNT,1200 nM
c1cnn2ncc(-c3ccnc(NCCCN4CCOCC4)n3)c2c1 [GW683109X],potency estimated from few doses,AGPS,2080 nM
same,potency estimated from few doses,CDK9,1290 nM
same,potency estimated from few doses,CDKL5,40.1 nM
same,potency estimated from few doses,CSNK1A1,1530 nM
same,potency estimated from few doses,CSNK1D,82.2 nM
same,potency estimated from few doses,CSNK1E,118 nM
same,potency estimated from few doses,RAB14,2100 nM
same,potency estimated from few doses,RIOK2,105 nM
same,potency estimated from few doses,STK26,1390 nM
Cl.O=C(Nc1cccc(-c2nn3ncccc3c2-c2ccnc(Nc3cccnc3)n2)c1)c1c(F)cccc1F [GSK312879A],potency estimated from few doses,AKT1,1640 nM
same,potency estimated from few doses,BMPR1A,841 nM
same,potency estimated from few doses,CAMK4,1800 nM
same,potency estimated from few doses,"EGFR; compound concentrations: 100 nM and 1000 nM (sheet 'Samples'), CATDS: 0.109679225268286",2310 nM
same,potency estimated from few doses,ILK,1950 nM
same,potency estimated from few doses,OPA1,116 nM
same,potency estimated from few doses,PIK3C3,1070 nM

# From publication PMC11062922 (Nature Chemical Biology, 2023)
